# Assay outcomes (PubChem)
# A selection: hits, their analogues and other compounds. The true share with any hit is near 11%.
# VACV Venus inh: qHTS for Stage-Specific Inhibitors of Vaccinia Orthopoxvirus: Venus Reporter Primary qHTS | Vaccinia virus Venus reporter expression, fluorescence | Potency, µM (series often up to 36.5 µM), hits mostly inhibitors | 330,000 tested, 0.46% active; calls by dose curve; tested in A549 cells; also: nearly all actives have a fitted effect of over 30% in size
# NS1 inh: qHTS Assay for Inhibitors of Influenza NS1 Protein Function; 270,000 tested, 0.4% active; Potency, µM (top dose mostly 46.1 µM); calls by dose curve; also: actives are rising curves; nearly all actives have a fitted effect of over 50% in size
#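 S. cerevisiae expressing influenza A NS1, grown in glucose, washed, then diluted 1:100 into pH 6.0 -URA galactose medium with 23 nl compound. Growth recovery read as OD600; NS1-free strain serves as control.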
# VACV mCherry inh: qHTS for Stage-Specific Inhibitors of Vaccinia Orthopoxvirus: mCherry Reporter Primary qHTS; Vaccinia virus mCherry reporter infection, fluorescence; Potency, µM (highest dose often 36.5 µM), actives largely listed as inhibitors; 310,000 tested, 0.63% active; AID 720579, 2013; calls by dose curve; tested in A549 cells; also: nearly all actives have a fitted effect of over 35% in size
# Pf growth 96h: Primary qHTS for delayed death inhibitors of the malarial parasite plastid, 96 hour incubation; Potency, µM (series often up to 28.7 µM), hits mostly inhibitors; P. falciparum luciferase reporter growth, 96 h; 320,000 tested, 6.9% active; AID 504834, 2011
#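 Readout is luminescence from an integrated firefly luciferase in P. falciparum. Red cells, 2% hematocrit and 0.05% parasitemia final, were cultured with compound through two parasite generations (96 hours) at 37 C, 5% CO2.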
# Pf growth 48h: Primary qHTS for delayed death inhibitors of the malarial parasite plastid, 48 hour incubation | P. falciparum luciferase growth in erythrocytes, 48 h | Potency, µM (top dose mostly 28.7 µM), hits mostly inhibitors | 310,000 tested, 5.9% active
#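 Cell-based growth assay: transgenic P. falciparum expressing firefly luciferase, cultured in red cells within RPMI 1640 containing 0.5% w/v Albumax, 24 mM bicarbonate and gentamycin. A drop in luciferase activity indicates inhibition.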
# HCV inhibitor: qHTS Assay for Inhibitors of Hepatitis C Virus (HCV); Potency, µM (doses to about 41.8 µM), hits mostly inhibitors; 340,000 tested, 3.4% active; Huh7.5.1 HCVcc-Cre infection, luciferase reporter, 44 h; AID 651820, 2012
#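 Cells (1,000/well) were plated 4 h before compound, then infected with HCVcc-Cre virus (~0.5 moi). After 44 h further culture, infection was read as luciferase luminescence following a 15 min substrate incubation at room temperature.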
# A number is an active result; i = inactive; ? = inconclusive; nt = not tested or not shown; [ ] = dose if it differs, or a comment. Unless noted, calls follow the shape of the dose curve; as a rule, active = well fitted inhibition curve with a large enough effect; inconclusive = small, poorly fitted or top-dose-only effect, or another doubt; inactive = no such curve, though single readings can be large or run the other way.
SMILES,VACV Venus inh,NS1 inh,VACV mCherry inh,Pf growth 96h,Pf growth 48h,HCV inhibitor
COc1ccc(C2=NN3C(=O)c4c(ccc(OC)c4OC)C3C2)cc1 (configuration not stated),i,i,nt,i,2.6µM,i
Cc1ccc(NC(=O)C2CCN(c3ncnc4sc(C)c(C)c34)CC2)cc1S(=O)(=O)N(C)C,i,nt,i,4.7µM,4.1µM,10µM
CC[N+](CC)(CC)CCC(O)(c1ccccc1)C1CCCCC1 (configuration not stated),i,nt,i,10µM,6.6µM,i
C#CCNC(=O)C1=C[C@H](c2cn(C(C)=O)c3ccccc23)C[C@H](OCc2ccc(CO)cc2)O1,i,i,i,10.4µM,?,?
CCNC(=O)CC1C(=O)N(C)C(=S)N1NC(=O)c1ccc(Cl)cc1 (configuration not stated),i,i,i,i,i,i
CCOC(=O)N1CCC(NC(=O)C2CCCN(C(=O)N3CCOc4ccccc43)C2)CC1 (configuration not stated),i,i,nt,i,?,i
C=C(C)CN(CC)C(=O)c1ccc(OC2CCN(S(=O)(=O)N(C)C)CC2)cc1,i,i,i,4.1µM,i,i
CCn1nnc(-c2ccccc2NC(=O)c2cc(OC)c(OC)c(OC)c2)n1,i,i,i,nt,nt,?
CC(C)NC(=O)CCCN1C(=O)c2ccccc2Sc2ncccc21,nt,i,nt,0.26µM,i,i
COc1cc(NC(=O)C2Cc3ccccc3CN2S(C)(=O)=O)cc(OC)c1 (configuration not stated),i,i,i,1.85µM,i,i
COc1cc2c(NC3CCN(C)CC3)nc(N3CCCN(C)CC3)nc2cc1OCCCCCCN(C)C,7.1µM,nt,5µM,nt,nt,nt
O=C(CNC(=O)c1ccc(F)cc1)N/N=C/c1cc(Br)ccc1OC(=O)/C=C/c1ccco1,i,i,?,?,13µM,10µM
CCOC(=O)C1=C(CC)Nc2ccccc2N=C1NC(=O)c1ccc(C)c(S(=O)(=O)N2CCOCC2)c1,i,nt,i,10.4µM,?,i
Nc1nonc1-n1nnc(C(=O)N/N=C/c2cccc(Cl)c2)c1-c1ccc2c(c1)OCO2,i,i,i,0.033µM,0.074µM,i
COc1ccccc1-c1ccc(Nc2cccc(C(F)(F)F)c2)nn1,i,i,nt,i,i,i
Cc1ccc(Cn2ccsc2=NC(=O)COC(=O)C(C)C)cc1,i,i,i,i,i,i
Cc1ccc(S(=O)(=O)NC(C(=O)OCC(=O)NC2CCS(=O)(=O)C2)C(C)C)cc1 (configuration not stated),nt,i,nt,10µM,i,i
COC(=O)c1c[nH]n2c(=O)c(Cc3ccc(F)cc3Cl)c(C)nc12,nt,i,nt,1.47µM,i,i
Cc1ccc(C)c(Nc2nc3c(S(=O)(=O)c4ccccc4)nnn3c3ccccc23)c1,i,i,i,?,?,?
Cc1ccc([N+](=O)[O-])cc1NC(=O)Nc1cccc(F)c1,?,i,i,?,7.4µM,?
O=C(c1cc(-c2ccccn2)nc2c(Cl)cccc12)N1CCN(S(=O)(=O)c2ccccc2)CC1,i,?,i,i,10.4µM,i
COc1ccc(CCNC(=O)C2CCCN(S(=O)(=O)c3cnc[nH]3)C2)cc1OC (configuration not stated),i,?,i,13µM,nt,i
CCN(CC)S(=O)(=O)c1ccc(N2CCCCC2)c(NC(=O)/C(C#N)=C/c2ccc(OC)cc2)c1,i,i,i,11.7µM,?,?
COc1ccccc1Oc1cn[nH]c1-c1ccc(O)cc1O,nt,i,nt,?,?,i
Cn1cc(CCNC(=O)CC2C(=O)NCCN2Cc2cccc(Oc3ccccc3)c2)cn1 (configuration not stated),nt,i,nt,?,i,?
SMILES,VACV Venus inh,NS1 inh,VACV mCherry inh,Pf growth 96h,Pf growth 48h,HCV inhibitor
CNC(=S)/N=C/NOCc1ccc(Cl)cc1Cl,i,nt,i,15µM,?,?
COc1ccc(CN2CCNC(=O)C2CC(=O)NCC2CCOCC2)c(C)c1C (configuration not stated),nt,i,nt,i,i,i
CCOc1ccccc1NC(=O)c1ccc2ccccc2c1,i,i,i,12µM,i,10µM
CC1(C)CC(=O)C(N=Nc2ccc(F)cc2)=C(O)C1,i,i,?,i,i,i
Cn1ccc2c(OCC(=O)NCc3ccc(F)cc3)cccc2c1=O,?,nt,i,nt,nt,nt
CC(C)CC(NC(=O)C1CCC(C)CC1)C(=O)Nc1ccccc1F (configuration not stated),i,i,i,i,?,i
CCOC(=O)c1ccc(-c2ccc(/C=N/NC(=O)CN(c3ccccc3Br)S(C)(=O)=O)o2)cc1,i,i,i,i,i,11µM
O=C(COc1cccc(Cl)c1)Nc1cc(S(=O)(=O)N2CCOCC2)ccc1N1CCOCC1,nt,i,nt,?,i,i
CCN(C[C@H]1N[C@@](C)(C(=O)OC)[C@H]2C(=O)N(C)C(=O)[C@@H]12)S(=O)(=O)c1ccc(C(F)(F)F)cc1,i,nt,i,nt,nt,i
CCOC(=O)c1c(NC(=O)CSc2nnc(-c3ccncc3)n2Cc2ccco2)sc(C)c1C,i,i,i,nt,i,?
COc1cc2c(NC3CCN(C)CC3)nc(N3CCCN(C)CC3)nc2cc1OCCCCN(C)C,10µM,nt,?,nt,nt,nt
c1ccc(Nc2cccc(Nc3ccccc3)n2)cc1,i,i,?,i,nt,7.1µM
Oc1c(C(Nc2cccc(C(F)(F)F)c2)c2cccnc2)ccc2cccnc12 (configuration not stated),i,i,i,3.7µM,9.3µM,11µM
O=Cc1cccn1-c1ccccc1,i,i,i,i,i,i
CC1=NN(C(C#N)c2ccc(F)cc2)C(C)(C)C1 (configuration not stated),nt,i,nt,i,i,i
CCCOc1ccc(C(=O)Nc2nc(C)c(Cc3ccc4c(c3)OCO4)s2)cc1,10µM,i,?,?,10µM,3.5µM
CCOc1ccccc1NC(=O)Nc1ccc(Cl)cc1,i,?,?,?,?,?
CC(=O)NC(c1ccc(C)cc1)c1cc(Cl)c2cccnc2c1O (configuration not stated),?,i,?,i,?,5.6µM
Cc1ccc(NC(=O)Cn2c(=O)n(CCCCC(=O)NCCc3ccc(Cl)cc3)c(=O)c3ccccc32)cc1,i,nt,i,nt,nt,nt
Cc1ccccc1N1CCN(C2=NC(=O)/C(=C\c3cccs3)S2)CC1,nt,i,nt,10µM,?,?
Oc1ccccc1-c1nc(NC2CCCC2)c2ccccc2n1,nt,i,nt,i,?,?
C/C(=N\NC(=O)c1nn(C)cc1Br)c1cccc(NC(=O)C(C)(C)C)c1,i,i,i,?,?,?
